# Experimental data reported in PMC7862700, “An all-to-all approach to the identification of sequence-specific readers for epigenetic DNA modifications on cytosine”.
# Legend:
# Assay in all cases: DAPPL (digital affinity profiling via proximity ligation, sequencing); 10 mM Tris-HCl pH 7.5, 50 mM NaCl, 1 mM DTT, 4% glycerol, room temperature, 30 min; GST-TFs on glutathione beads, 16-mer random dsDNA library, 0.1% formaldehyde crosslink after washing; high values mean tight binding
# [1] = molecular target: T1, ELK1 (Homo sapiens, UniProt P19419 1-428); conditions: protein: recombinant; tags: N-terminal GST; dsDNA, one strand shown
# T1 sequence: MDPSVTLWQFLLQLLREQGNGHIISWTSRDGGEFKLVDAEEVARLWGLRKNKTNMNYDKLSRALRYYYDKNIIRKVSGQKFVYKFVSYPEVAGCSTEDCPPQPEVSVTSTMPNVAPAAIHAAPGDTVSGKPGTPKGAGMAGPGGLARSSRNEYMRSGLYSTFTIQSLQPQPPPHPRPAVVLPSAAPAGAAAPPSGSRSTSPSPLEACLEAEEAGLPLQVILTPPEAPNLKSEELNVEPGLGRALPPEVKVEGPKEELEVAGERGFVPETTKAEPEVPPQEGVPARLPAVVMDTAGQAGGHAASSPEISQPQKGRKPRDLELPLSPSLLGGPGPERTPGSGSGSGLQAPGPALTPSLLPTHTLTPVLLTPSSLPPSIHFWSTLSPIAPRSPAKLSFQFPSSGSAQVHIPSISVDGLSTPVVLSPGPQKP
# How it was run: (§1)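 After expression in yeast as GST fusions, human transcription factors were bound to glutathione beads, DNA-barcoded and mixed with a tag-only sample. The pools were incubated with 200 nmole of a 16-mer random double-stranded DNA library in Tris/NaCl/DTT/glycerol buffer (30 min, room temperature), washed and crosslinked with 0.1% formaldehyde. Proximity ligation with BsaI/T4 ligase ran for 1 h at 37 °C, before PCR amplification and sequencing on an Illumina NextSeq500. Binding signal is a hexamer's read frequency for a factor divided by its frequency for the tag-only sample.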
# [2] = molecular target: T2, GABPA (Homo sapiens, UniProt Q06546 1-454); conditions: protein: recombinant; tags: N-terminal GST; dsDNA, one strand shown
# T2 sequence: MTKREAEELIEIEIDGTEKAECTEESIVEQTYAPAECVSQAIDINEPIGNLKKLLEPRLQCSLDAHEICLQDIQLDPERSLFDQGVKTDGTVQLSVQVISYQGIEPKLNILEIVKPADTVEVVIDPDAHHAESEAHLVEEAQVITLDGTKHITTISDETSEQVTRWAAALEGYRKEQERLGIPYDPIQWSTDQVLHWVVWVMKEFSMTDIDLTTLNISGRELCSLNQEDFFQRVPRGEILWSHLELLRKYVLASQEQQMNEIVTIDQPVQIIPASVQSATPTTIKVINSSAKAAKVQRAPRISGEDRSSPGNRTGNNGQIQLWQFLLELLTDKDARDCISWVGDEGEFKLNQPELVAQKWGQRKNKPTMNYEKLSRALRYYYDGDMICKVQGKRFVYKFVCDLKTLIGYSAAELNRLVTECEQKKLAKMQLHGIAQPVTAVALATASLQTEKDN
# How it was run: as §1
# [3] = molecular target: T3, ERG (Homo sapiens, UniProt P11308 1-479); conditions: protein: recombinant; tags: N-terminal GST; dsDNA, one strand shown
# T3 sequence: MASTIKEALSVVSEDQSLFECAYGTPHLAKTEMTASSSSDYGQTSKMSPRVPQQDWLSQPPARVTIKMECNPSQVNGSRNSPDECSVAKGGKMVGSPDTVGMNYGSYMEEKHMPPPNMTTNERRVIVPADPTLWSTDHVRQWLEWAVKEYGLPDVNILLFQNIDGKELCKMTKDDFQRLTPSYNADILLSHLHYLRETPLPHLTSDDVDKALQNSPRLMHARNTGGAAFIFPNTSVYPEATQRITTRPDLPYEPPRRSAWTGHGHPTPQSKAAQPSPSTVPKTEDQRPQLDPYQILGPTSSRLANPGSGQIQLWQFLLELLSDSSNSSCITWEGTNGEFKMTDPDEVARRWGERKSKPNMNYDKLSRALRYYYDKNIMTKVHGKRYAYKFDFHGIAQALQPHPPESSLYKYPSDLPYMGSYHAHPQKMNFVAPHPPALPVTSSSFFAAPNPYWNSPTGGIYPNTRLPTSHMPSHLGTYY
# How it was run: as §1
# [4] = molecular target: ELF1 (Homo sapiens, UniProt P32519 1-619); conditions: protein: recombinant; tags: N-terminal GST; dsDNA, one strand shown
# Sequence of ELF1 (P32519 whole entry): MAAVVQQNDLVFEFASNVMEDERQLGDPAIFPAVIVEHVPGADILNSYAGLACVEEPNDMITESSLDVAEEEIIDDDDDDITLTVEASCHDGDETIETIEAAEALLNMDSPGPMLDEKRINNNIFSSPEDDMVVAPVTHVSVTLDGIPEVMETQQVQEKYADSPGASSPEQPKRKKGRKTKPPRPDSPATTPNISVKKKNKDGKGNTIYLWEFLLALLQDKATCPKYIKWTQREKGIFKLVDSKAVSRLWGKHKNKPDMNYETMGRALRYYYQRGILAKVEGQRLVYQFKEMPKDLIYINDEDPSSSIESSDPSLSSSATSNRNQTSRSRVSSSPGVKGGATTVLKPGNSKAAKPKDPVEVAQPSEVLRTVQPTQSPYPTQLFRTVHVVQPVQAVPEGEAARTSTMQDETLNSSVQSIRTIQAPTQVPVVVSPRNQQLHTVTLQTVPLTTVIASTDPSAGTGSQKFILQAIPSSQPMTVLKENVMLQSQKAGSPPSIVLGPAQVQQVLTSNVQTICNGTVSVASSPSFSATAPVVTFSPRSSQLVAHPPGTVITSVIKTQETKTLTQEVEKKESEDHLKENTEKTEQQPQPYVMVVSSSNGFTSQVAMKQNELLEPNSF
# How it was run: as §1
# [5] = molecular target: T4, EHF (Homo sapiens, UniProt Q9NZC4 1-300); conditions: protein: recombinant; tags: N-terminal GST; dsDNA, one strand shown
# T4 sequence: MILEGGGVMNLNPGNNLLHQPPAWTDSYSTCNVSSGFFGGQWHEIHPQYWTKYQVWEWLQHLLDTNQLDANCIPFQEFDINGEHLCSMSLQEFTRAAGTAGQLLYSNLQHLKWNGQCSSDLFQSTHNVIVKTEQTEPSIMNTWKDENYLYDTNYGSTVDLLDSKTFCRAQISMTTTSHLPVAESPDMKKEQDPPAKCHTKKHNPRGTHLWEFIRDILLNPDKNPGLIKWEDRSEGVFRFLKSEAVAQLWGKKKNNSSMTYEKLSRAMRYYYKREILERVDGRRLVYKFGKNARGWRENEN
# How it was run: as §1
# [6] = molecular target: HSF1 (Homo sapiens, UniProt Q00613 1-529); conditions: protein: recombinant; tags: N-terminal GST; chain copies: 3; dsDNA, one strand shown
# Sequence of HSF1 (Q00613 whole entry): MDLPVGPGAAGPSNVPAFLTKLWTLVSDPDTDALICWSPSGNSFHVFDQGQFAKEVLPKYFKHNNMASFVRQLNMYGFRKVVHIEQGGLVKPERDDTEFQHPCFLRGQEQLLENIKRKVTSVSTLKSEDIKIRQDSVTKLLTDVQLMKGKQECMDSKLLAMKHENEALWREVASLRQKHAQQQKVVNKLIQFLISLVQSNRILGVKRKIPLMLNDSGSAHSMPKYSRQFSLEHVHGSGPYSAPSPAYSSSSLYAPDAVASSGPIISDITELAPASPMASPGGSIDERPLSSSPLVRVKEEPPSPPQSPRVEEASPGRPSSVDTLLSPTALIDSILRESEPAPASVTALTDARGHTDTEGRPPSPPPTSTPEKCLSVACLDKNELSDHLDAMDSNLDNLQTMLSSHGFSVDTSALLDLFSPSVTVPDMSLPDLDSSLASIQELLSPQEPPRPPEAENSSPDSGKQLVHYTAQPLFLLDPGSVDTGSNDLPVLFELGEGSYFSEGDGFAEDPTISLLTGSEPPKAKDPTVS
# How it was run: as §1
# [7] = molecular target: T5, SPIC (Homo sapiens, UniProt Q8N5J4 1-248); conditions: protein: recombinant; tags: N-terminal GST; dsDNA, one strand shown
# T5 sequence: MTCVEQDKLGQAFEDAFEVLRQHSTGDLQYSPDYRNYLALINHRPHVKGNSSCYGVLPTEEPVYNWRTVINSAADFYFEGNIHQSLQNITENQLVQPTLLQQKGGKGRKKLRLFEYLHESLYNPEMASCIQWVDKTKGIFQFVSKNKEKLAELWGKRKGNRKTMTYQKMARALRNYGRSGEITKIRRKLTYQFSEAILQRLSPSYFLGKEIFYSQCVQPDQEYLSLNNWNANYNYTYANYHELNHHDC
# How it was run: as §1
# [8] = molecular target: CRX (Homo sapiens, UniProt O43186 1-299); conditions: protein: recombinant; tags: N-terminal GST; dsDNA, one strand shown
# Sequence of CRX (O43186 whole entry): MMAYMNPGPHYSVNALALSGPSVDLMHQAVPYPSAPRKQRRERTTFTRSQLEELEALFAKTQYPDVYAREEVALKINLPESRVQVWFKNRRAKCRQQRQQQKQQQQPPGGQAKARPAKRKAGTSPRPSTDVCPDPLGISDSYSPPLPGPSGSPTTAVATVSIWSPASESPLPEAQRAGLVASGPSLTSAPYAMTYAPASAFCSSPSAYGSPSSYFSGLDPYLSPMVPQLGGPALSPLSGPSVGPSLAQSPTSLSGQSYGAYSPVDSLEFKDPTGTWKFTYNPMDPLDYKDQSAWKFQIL
# How it was run: as §1
# [9] = molecular target: T6, ERF (Homo sapiens, UniProt P50548 1-548); conditions: protein: recombinant; tags: N-terminal GST; dsDNA, one strand shown
# T6 sequence: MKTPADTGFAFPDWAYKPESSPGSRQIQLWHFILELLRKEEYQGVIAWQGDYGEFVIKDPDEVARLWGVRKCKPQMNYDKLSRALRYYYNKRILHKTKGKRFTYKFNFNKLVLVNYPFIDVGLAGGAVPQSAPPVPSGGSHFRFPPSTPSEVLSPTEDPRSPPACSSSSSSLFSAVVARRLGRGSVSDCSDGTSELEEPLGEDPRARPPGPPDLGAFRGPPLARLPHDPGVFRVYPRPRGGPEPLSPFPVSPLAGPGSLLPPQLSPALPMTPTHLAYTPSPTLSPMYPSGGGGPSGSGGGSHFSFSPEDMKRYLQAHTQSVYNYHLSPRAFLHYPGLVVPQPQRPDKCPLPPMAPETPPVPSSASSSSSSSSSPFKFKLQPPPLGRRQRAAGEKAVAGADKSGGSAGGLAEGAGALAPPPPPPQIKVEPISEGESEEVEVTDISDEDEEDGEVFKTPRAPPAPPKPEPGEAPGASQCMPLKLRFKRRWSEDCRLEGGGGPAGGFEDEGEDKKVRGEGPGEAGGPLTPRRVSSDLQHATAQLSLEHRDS
# How it was run: as §1
# [10] = molecular target: SPI1 (Homo sapiens, UniProt P17947 1-270); conditions: protein: recombinant; tags: N-terminal GST; dsDNA, one strand shown
# How it was run: as §1
# [11] = molecular target: SPIB (Homo sapiens, UniProt Q01892 1-262); conditions: protein: recombinant; tags: N-terminal GST; dsDNA, one strand shown
# Sequence of SPIB (Q01892 whole entry): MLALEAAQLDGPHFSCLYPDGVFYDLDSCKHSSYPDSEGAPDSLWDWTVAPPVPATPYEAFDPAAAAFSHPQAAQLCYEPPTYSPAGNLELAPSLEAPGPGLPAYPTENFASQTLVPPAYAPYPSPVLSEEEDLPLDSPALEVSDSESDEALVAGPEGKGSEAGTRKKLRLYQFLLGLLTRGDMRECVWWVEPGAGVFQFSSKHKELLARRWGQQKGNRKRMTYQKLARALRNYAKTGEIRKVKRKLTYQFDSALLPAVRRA
# How it was run: as §1
# [12] = molecular target: T7, ELK4 (Homo sapiens, UniProt P28324-2 1-405); conditions: protein: recombinant; tags: N-terminal GST; dsDNA, one strand shown
# T7 sequence: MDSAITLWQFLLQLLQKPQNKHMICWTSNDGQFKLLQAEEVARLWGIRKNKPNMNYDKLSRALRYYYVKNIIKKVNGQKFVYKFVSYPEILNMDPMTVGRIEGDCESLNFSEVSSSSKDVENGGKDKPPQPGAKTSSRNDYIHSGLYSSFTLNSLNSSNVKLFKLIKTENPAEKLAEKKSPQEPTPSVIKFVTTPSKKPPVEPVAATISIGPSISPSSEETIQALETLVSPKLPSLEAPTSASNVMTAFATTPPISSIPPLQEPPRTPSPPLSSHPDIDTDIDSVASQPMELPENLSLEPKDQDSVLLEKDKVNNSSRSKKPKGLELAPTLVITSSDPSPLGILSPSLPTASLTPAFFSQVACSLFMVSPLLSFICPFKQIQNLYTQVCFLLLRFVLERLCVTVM
# How it was run: as §1
# [13] = molecular target: T8, ELF3 (Homo sapiens, UniProt P78545 1-371); conditions: protein: recombinant; tags: N-terminal GST; dsDNA, one strand shown
# T8 sequence: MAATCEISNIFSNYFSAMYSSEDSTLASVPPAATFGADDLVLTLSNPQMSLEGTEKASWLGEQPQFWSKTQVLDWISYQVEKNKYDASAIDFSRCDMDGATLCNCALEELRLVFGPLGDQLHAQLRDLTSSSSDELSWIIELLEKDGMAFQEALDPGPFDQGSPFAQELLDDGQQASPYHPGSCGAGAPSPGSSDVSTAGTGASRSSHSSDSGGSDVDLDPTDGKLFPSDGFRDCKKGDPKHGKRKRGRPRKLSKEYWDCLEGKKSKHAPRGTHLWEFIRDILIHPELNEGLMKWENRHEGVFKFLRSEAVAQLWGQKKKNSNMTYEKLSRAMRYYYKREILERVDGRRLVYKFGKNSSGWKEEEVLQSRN
# How it was run: as §1
# [14] = molecular target: ETV1 (Homo sapiens, UniProt P50549 1-477); conditions: protein: recombinant; tags: N-terminal GST; dsDNA, one strand shown
# Sequence of ETV1 (P50549 whole entry): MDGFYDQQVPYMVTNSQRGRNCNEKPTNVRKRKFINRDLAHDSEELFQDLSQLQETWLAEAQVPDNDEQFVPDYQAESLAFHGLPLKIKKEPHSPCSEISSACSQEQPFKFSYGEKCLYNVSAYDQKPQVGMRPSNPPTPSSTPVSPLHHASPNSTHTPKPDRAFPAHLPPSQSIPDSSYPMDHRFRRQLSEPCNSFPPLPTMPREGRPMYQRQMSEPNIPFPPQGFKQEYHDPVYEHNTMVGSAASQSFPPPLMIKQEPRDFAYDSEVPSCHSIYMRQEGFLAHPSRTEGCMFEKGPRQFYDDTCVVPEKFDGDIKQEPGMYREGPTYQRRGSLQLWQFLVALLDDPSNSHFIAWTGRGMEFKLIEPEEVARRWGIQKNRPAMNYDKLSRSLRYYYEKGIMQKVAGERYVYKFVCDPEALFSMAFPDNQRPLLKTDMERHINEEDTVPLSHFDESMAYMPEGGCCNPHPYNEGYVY
# How it was run: as §1
# [15] = molecular target: T9, ETS2 (Homo sapiens, UniProt P15036 1-469); conditions: protein: recombinant; tags: N-terminal GST; dsDNA, one strand shown
# T9 sequence: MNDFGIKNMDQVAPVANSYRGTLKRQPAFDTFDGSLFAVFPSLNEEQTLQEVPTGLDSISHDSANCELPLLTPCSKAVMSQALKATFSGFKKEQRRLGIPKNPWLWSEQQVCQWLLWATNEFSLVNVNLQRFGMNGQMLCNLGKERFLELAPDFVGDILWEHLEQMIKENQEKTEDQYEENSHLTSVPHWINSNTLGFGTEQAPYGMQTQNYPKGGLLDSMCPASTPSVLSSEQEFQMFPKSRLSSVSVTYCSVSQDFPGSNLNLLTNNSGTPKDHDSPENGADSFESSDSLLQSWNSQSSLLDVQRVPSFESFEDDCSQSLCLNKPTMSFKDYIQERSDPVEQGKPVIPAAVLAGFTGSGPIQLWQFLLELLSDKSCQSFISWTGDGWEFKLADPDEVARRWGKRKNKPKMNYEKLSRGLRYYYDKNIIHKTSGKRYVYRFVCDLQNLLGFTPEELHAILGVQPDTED
# How it was run: as §1
# [16] = molecular target: T10, ETV3 (Homo sapiens, UniProt P41162-2 1-143); conditions: protein: recombinant; tags: N-terminal GST; dsDNA, one strand shown
# T10 sequence: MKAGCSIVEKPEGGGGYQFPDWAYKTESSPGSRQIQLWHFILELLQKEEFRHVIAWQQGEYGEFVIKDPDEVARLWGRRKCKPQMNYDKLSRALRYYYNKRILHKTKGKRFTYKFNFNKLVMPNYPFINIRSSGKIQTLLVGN
# How it was run: as §1
Sequence,binding signal [1],binding signal [2],binding signal [3],binding signal [4],binding signal [5],binding signal [6],binding signal [7],binding signal [8],binding signal [9],binding signal [10],binding signal [11],binding signal [12],binding signal [13],binding signal [14],binding signal [15],binding signal [16]
ACTAGA,"1.02 fold enrichment (6-mer frequency, TF over GST control)","1.01 fold enrichment (6-mer frequency, TF over GST control)","1 fold enrichment (6-mer frequency, TF over GST control)","1.02 fold enrichment (6-mer frequency, TF over GST control)","1.01 fold enrichment (6-mer frequency, TF over GST control)","2.1 fold enrichment (6-mer frequency, TF over GST control)","1.03 fold enrichment (6-mer frequency, TF over GST control)","1.16 fold enrichment (6-mer frequency, TF over GST control)","1.05 fold enrichment (6-mer frequency, TF over GST control)",,,,,,,
CCCTAG,"1.04 fold enrichment (6-mer frequency, TF over GST control)",,,"1.06 fold enrichment (6-mer frequency, TF over GST control)",,"1.15 fold enrichment (6-mer frequency, TF over GST control)","1.18 fold enrichment (6-mer frequency, TF over GST control)",,"1.04 fold enrichment (6-mer frequency, TF over GST control)","1 fold enrichment (6-mer frequency, TF over GST control)","1.05 fold enrichment (6-mer frequency, TF over GST control)","1.01 fold enrichment (6-mer frequency, TF over GST control)","1.13 fold enrichment (6-mer frequency, TF over GST control)","1.01 fold enrichment (6-mer frequency, TF over GST control)","1.03 fold enrichment (6-mer frequency, TF over GST control)","1.04 fold enrichment (6-mer frequency, TF over GST control)"
